Screening results as filed in PubChem BioAssay.
This is a sample that favours compounds with a hit; in the whole collection about 3.5% have one here.
Rv3671c protease: Rv3671c serine protease inhibitors, primary screen, biochemical, fluorescence polarization, M. tuberculosis H37Rv; P9WHR9; inhibition, % at 5.96 µM; 320,000 compounds, 0.048% hits; in the data active = inhibition above about 38%;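 note: extracellular domain of Rv3671c used as enzyme; 0% = enzyme with DMSO and 100% = no enzyme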
Mtb FBA inh: Mtb FBA enzyme inhibitors, primary screen, biochemical, fluorescence, strain H37Rv | inhibition, % at 1 µM | 360,000 compounds, 2.3% hits | purified M. tuberculosis FBA, fluorescence read-out;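 note: 0% = vehicle and 100% = reference inhibitor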
GDH-TPI counter-1: GDH-TPI coupling enzyme inhibitors, primary screen, artefact control for M. tuberculosis FBA inhibitor project, biochemical, absorbance, full deck; 360,000 compounds, 1.2% hits; inhibition, % at 4.8 µM; GDH-TPI coupled enzyme counterscreen, NADH absorbance; in the data active = inhibition above about 30%;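 note: 0% = DMSO wells and 100% = wells lacking the enzyme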
Mtb UGM inh: M. tuberculosis UGM enzyme inhibitors, primary screen, biochemical, fluorescence polarization, single point. UDP-galactopyranose mutase (Mycobacterium tuberculosis (strain ATCC 25618 / H37Rv)), …. purified UGM, fluorescence polarization probe displacement. inhibition, % at 10 µM. 320,000 compounds, 0.06% hits; in the data active = inhibition above about 10%, passing the limit was not always enough
Target sequence (P9WIQ1 whole entry, looked up): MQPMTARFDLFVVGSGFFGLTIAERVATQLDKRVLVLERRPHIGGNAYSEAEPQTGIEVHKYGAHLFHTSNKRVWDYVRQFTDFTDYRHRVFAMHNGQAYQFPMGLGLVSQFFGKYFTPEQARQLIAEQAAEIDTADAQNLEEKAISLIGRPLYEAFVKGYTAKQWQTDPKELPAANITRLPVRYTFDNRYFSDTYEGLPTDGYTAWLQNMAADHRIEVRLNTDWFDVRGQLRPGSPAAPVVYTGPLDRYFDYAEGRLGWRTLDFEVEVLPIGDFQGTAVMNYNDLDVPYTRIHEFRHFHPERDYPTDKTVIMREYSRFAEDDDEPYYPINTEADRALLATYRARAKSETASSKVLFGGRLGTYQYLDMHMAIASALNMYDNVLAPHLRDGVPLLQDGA
Mtb FBA inh conf: M. tuberculosis aldolase blockers, biochemical, fluorescence, strain H37Rv, confirmation | AID 651616, 2012 | shares compounds with Mtb FBA inh | inhibition, % at 1 µM | 5,600 compounds, 78% hits | purified M. tuberculosis FBA, fluorescence read-out;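 note: 0% = vehicle wells and 100% = reference inhibitor wells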
GDH-TPI counter-2: GDH-TPI coupling enzyme inhibitors, artefact control for M. tuberculosis FBA inhibitor project, biochemical, fluorescence, high throughput. shares compounds with Mtb FBA inh. 5,600 compounds, 81% hits. GDH-TPI coupled enzyme counterscreen. AID 652141, 2013. inhibition, % at 1 µM; in the data active = inhibition above about 10%
GDH-TPI dose: GDH-TPI coupling enzyme inhibitors, dose response, artefact control for M. tuberculosis FBA inhibitor project, biochemical, fluorescence, IC50; shares compounds with Mtb FBA inh; IC50, µM; AID 652145, 2013; GDH-TPI coupled enzyme assay, artifact counterscreen; 170 compounds, 79% hits; call rule not given here
Starred values were filed as active, the others as inactive; . = no result given; + = active, no number. Cut-off read from the data, not from the text of the source, unless noted: active = inhibition above about 27%; inactive = the rest.

SMILES	Rv3671c protease	Mtb FBA inh	GDH-TPI counter-1	Mtb UGM inh	Mtb FBA inh conf	GDH-TPI counter-2	others
COc1ccc2oc(-c3ccccc3)c(C(N)=O)c2c1	-5	99*	21	-1	110*	88*
Nc1nc2nccc(-c3ccccn3)n2n1	4	39*	6	-1	+	+
N#Cc1nc(-c2ccccc2)oc1N1CCN(C(=O)c2ccco2)CC1	3	68*	19	2	41*	32*
Cc1ccc(F)cc1NCC(=O)Nc1ccc(Cl)cc1F	5	5	-4	-1	.	.
CC1=CC2=NCC(O)CN2C=C1 (configuration not stated)	-2	28*	-4	2	12	-5	GDH-TPI dose=9.3*
CC(C)n1c(=O)[nH][nH]c1=S	2	0	-11	-2	.	.
COc1cc(CN2CC(=O)N(c3cc(Cl)ccc3C)C2=S)cc(OC)c1OC	-17	4	2	-3	.	.
CCOc1ccccc1N(CC(=O)NCc1ccco1)C(=O)CCC(=O)Nc1nccs1	-12	-1	4	-3	.	.
COc1cccc(CN(CC(=O)NCc2ccccc2)C(=O)c2csnn2)c1	0	4	-4	3	.	.
Cc1cc(=O)oc2cc(OCCCC[n+]3ccccc3)ccc12	-1	35*	15	-1	169*	+
CC(O)Cn1nc([N+](=O)[O-])nc1N (configuration not stated)	10	31*	0	3	180*	153*
COc1ccc(OC)c(/C=N/NC(=O)Cc2nc3ccccc3[nH]2)c1	-115	74*	14	0	51*	30*
O=c1[nH]c2cc3c(cc2cc1CN(CC1CCCO1)S(=O)(=O)c1ccccc1)OCCO3 (configuration not stated)	-3	28*	21	0	-1	-5
O=C(CNc1ccccc1)N/N=C/c1ccc2c(c1)OCO2	3	-2	11	1	.	.
COc1cc(/C=C/c2nc3ccccc3c(=O)[nH]2)cc(Cl)c1O	-4	-4	2	-3	.	.
CNS(=O)(=O)c1ccc2c3c(cccc13)C(=O)N2	.	56*	17	-3	17	4	GDH-TPI dose=2.9*
Cc1cc(=O)oc2cc(OCC(=O)NC3(C#N)CCCCC3)c(Cl)cc12	.	22	15	.	.	.
CCOc1ccc(S(=O)(=O)N2CCN(C(=O)C3CCC3)CC2)cc1	7	0	-9	0	.	.
CCCc1cc(=O)oc2c(CN3CCN(C)CC3)c(O)ccc12	12	.	13	-1	.	.
Cc1nc(-c2ccccc2)sc1-c1ccn[nH]1	-3	110*	13	-1	33*	24*
Cc1c(N=O)c(-c2ccccc2)n(O)[n+]1[O-]	.	-8	16	.	.	.
c1ccc(C[n+]2cccc3c4ccccc4ccc32)cc1	6	40*	6	-1	+	+
Cc1cc(=O)oc2c(C)c(OCC(=O)NCC3CCC(C(=O)O)CC3)ccc12 (configuration not stated)	0	10	16	4	.	.
CCOC(=O)C1CCN(C(=O)Nc2ccc3nc(C)c(C)nc3c2)CC1	3	78*	11	1	115*	77*
CCOC(=O)c1c(NC(=O)C2C3C=CC(C3)C2C(=O)O)sc2c1CCC(CC)C2 (configuration not stated)	-4	34*	14	0	-1	2
SMILES	Rv3671c protease	Mtb FBA inh	GDH-TPI counter-1	Mtb UGM inh	Mtb FBA inh conf	GDH-TPI counter-2	others
COc1ccc(-c2nc3n(c2C)CCC3)cc1	7	-2	3	0	.	.
CCN(CC)CCCN(Cc1cc2cc3c(cc2[nH]c1=O)OCO3)C(=S)NCCCOC	-7	40*	34*	0	+	173*
O=C(c1cccs1)N1CCc2c([nH]c3ccccc23)C1c1ccccn1 (configuration not stated)	-1	34*	7	1	1	-5
COc1cccc(CNC(=O)CN2C(=O)CSc3ccc(S(=O)(=O)N4CCCC4)cc32)c1	-1	4	-4	0	.	.
NCCCCc1ccc2ccc3cccc4ccc1c2c34	.	2	12	.	.	.
CCOC(=O)CNC(=O)Nc1nnc(-c2ccc(OCC)cc2)o1	6	63*	-1	1	1	-5
COc1cccc(Cn2c(N)c(C#N)c3nc4ccccc4nc32)c1OC	-30	7	7	0	.	.
CCOC(=O)N1CCN(CC(O)COC2CC(C)CCC2C(C)C)CC1 (configuration not stated)	3	34*	2	-2	13	-7	GDH-TPI dose=>10
COc1ccc(N2CCN(CCNC(=O)c3ccc4c(c3)[nH]c(=S)n3c5ccccc5nc43)CC2)cc1	1	5	9	-1	.	.
O=C1N=C(N2CCOCC2)S/C1=C\c1ccccc1OS(=O)(=O)c1ccccc1	8	-1	5	-2	.	.
CC1=CC(=O)Nc2ncccc2O1	.	61*	19	.	84*	76*
CCN1CCN(CCCN(Cc2cccs2)C(=S)Nc2ccccc2C)CC1	2	0	8	-1	.	.
O=C(C1CCCN1S(=O)(=O)c1ccc(Cl)cc1)N1CCN(c2ccccc2)CC1 (configuration not stated)	-4	6	11	-2	.	.
COc1ccc(-c2ccc(C(=O)O)c(=O)[nH]2)cc1	-2	71*	13	-1	106*	81*
COc1ccc(C(=O)N/N=C/c2ccc3cccc(OCc4ccccc4)c3n2)cc1	-122	63*	23	-2	26	15*
COCCNc1nc(-c2ccc(Cl)cc2C)c2sccc2n1	.	69*	18	.	-4	-4
CCOC(=O)C1CCN(C(=O)c2cc3c(ccc4ccccc43)o2)CC1	-2	1	9	-2	.	.
